{
  "source": "the supplement of paper PMC12582362",
  "note": "Structures can show the parent of a compound that is named as a salt. Screen size: about 1,500 compounds; about 30 (2%) showed activity. The list comes from a sample in which actives are over-represented; it also holds similar structures and randomly drawn compounds. Unmarked numbers belong to inactive results.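 Rule for the calls: active = robust z-score below -2; a few such results were not called.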",
  "data": [
    {"tested_on": "optoTopBP1 Flp-In 293 T-REx (HEK293) cells", "assay": "light-induced TopBP1 condensate (nuclear foci) count, plate-normalised robust z-score vs non-control wells; higher = more TopBP1 condensates (negative = condensation inhibitor), active = hit call of the paper", "conditions": "10 µM; incubation time 2 h", "values": [
      {"compound": "CN(C)CCN(Cc1ccc(Cl)cc1)c1ccccn1", "note": "[Chloropyramine hydrochloride]", "light-induced TopBP1 condensate (z-score)": -0.941},
      {"compound": "O=C(Cn1cnnn1)N[C@@H]1C(=O)N2C(C(=O)O)=C(CSc3nncs3)CS[C@H]12", "note": "[Ceftezole]", "light-induced TopBP1 condensate (z-score)": -0.707},
      {"compound": "O=C(NCCO[N+](=O)[O-])c1cccnc1", "note": "[Nicorandil]", "light-induced TopBP1 condensate (z-score)": 0.468},
      {"compound": "CNCC[C@@H](Oc1cccc2ccccc12)c1cccs1", "note": "[(R)-Duloxetine hydrochloride]", "light-induced TopBP1 condensate (z-score)": -1.75},
      {"compound": "C=C1c2c(Cl)ccc(O)c2C(=O)C2=C(O)[C@]3(O)C(=O)C(C(N)=O)=C(O)[C@@H](N(C)C)[C@@H]3[C@@H](O)[C@H]12.O=C(O)c1cc(S(=O)(=O)O)ccc1O", "note": "[Meclocycline sulfosalicylate]", "light-induced TopBP1 condensate (z-score)": 0.506},
      {"compound": "CN(C)C(=O)COC(=O)Cc1ccc(OC(=O)c2ccc(NC(=N)N)cc2)cc1", "note": "[Camostat mesylate]", "light-induced TopBP1 condensate (z-score)": -0.369},
      {"compound": "N=c1ccn2c(n1)O[C@H]1[C@H](O)[C@@H](CO)O[C@H]12", "note": "[Ancitabine hydrochloride]", "light-induced TopBP1 condensate (z-score)": "-2.02 (active)"},
      {"compound": "CC(=O)OCC(=O)[C@@]12N=C(C)O[C@@H]1C[C@H]1[C@@H]3CCC4=CC(=O)C=C[C@]4(C)[C@H]3[C@@H](O)C[C@@]12C", "note": "[Deflazacort]", "light-induced TopBP1 condensate (z-score)": -0.182},
      {"compound": "COc1cc([S+](C)[O-])ccc1-c1nc2cccnc2[nH]1", "note": "(stereo not given) [Sulmazole]", "light-induced TopBP1 condensate (z-score)": 1.19},
      {"compound": "CNCCCC12CCC(c3ccccc31)c1ccccc12", "note": "[Maprotiline hydrochloride]", "light-induced TopBP1 condensate (z-score)": -0.0912},
      {"compound": "CN(C)CC/C=C1/c2ccccc2COc2ccc(CC(=O)O)cc21", "note": "[Olopatadine hydrochloride]", "light-induced TopBP1 condensate (z-score)": 0.52},
      {"compound": "O=C1OCCN1/N=C/c1ccc([N+](=O)[O-])o1", "note": "[Furazolidone]", "light-induced TopBP1 condensate (z-score)": -0.718},
      {"compound": "CCN(CC)CCCC(C)Nc1c2ccc(Cl)cc2nc2ccc(OC)cc12", "note": "(stereo not given) [Quinacrine dihydrochloride hydrate]", "light-induced TopBP1 condensate (z-score)": "-3.15 (active)"},
      {"compound": "N#C/C(=C1/SCC(c2ccccc2Cl)S1)n1ccnc1", "note": "(stereo not given) [Lanoconazole]", "light-induced TopBP1 condensate (z-score)": 0.321},
      {"compound": "CC(C)NCC(O)COc1cccc2[nH]c3ccccc3c12", "note": "(stereo not given) [Carazolol]", "light-induced TopBP1 condensate (z-score)": -1.07},
      {"compound": "CNCCC=C1c2ccccc2C=Cc2ccccc21", "note": "[Norcyclobenzaprine]", "light-induced TopBP1 condensate (z-score)": -0.386},
      {"compound": "CC(C)[C@H]1CC[C@H](C(=O)N[C@H](Cc2ccccc2)C(=O)O)CC1", "note": "[Nateglinide]", "light-induced TopBP1 condensate (z-score)": -0.706},
      {"compound": "O=C(CCCCC(=O)Nc1c(I)cc(I)c(C(=O)O)c1I)Nc1c(I)cc(I)c(C(=O)O)c1I", "note": "[Iodipamide]", "light-induced TopBP1 condensate (z-score)": -0.465},
      {"compound": "O=C1[C@H]2CCCC[C@H]2C(=O)N1CCCCN1CCN(c2nsc3ccccc23)CC1", "note": "[Perospirone]", "light-induced TopBP1 condensate (z-score)": -0.904},
      {"compound": "CCOc1ccc2c(c1)C(C)=CC(C)(C)N2", "note": "[Ethoxyquin]", "light-induced TopBP1 condensate (z-score)": 0.549},
      {"compound": "NCCCC(O)(P(=O)(O)O)P(=O)(O)O", "note": "[Alendronate sodium]", "light-induced TopBP1 condensate (z-score)": -0.706},
      {"compound": "N=C(NCCCCCCNC(=N)NC(=N)Nc1ccc(Cl)cc1)NC(=N)Nc1ccc(Cl)cc1", "note": "[Chlorhexidine]", "light-induced TopBP1 condensate (z-score)": 0.68},
      {"compound": "Nc1nc(=S)c2ncn([C@@H]3O[C@H](CO)[C@@H](O)[C@H]3O)c2[nH]1", "note": "[Thioguanosine]", "light-induced TopBP1 condensate (z-score)": 1.17},
      {"compound": "COc1c(O)cc2c(c1O)[C@@H]1O[C@H](CO)[C@@H](O)[C@H](O)[C@H]1OC2=O", "note": "[Bergenin]", "light-induced TopBP1 condensate (z-score)": -0.755},
      {"compound": "CC[C@H]1OC(=O)C[C@@H](O)[C@H](C)[C@@H](O[C@@H]2O[C@H](C)[C@@H](O[C@H]3C[C@@](C)(O)[C@@H](O)[C@H](C)O3)[C@H](N(C)C)[C@H]2O)[C@@H](CC=O)C[C@@H](C)C(=O)/C=C/C(C)=C/[C@@H]1CO[C@@H]1O[C@H](C)[C@@H](O)[C@@H](OC)[C@H]1OC", "note": "[Tylosin]", "light-induced TopBP1 condensate (z-score)": 0.755},
      {"compound": "C[C@H]1O[C@@H](O[C@H]2[C@@H](O)C[C@H](O[C@H]3[C@@H](O)C[C@H](O[C@H]4CC[C@@]5(C)[C@H](CC[C@@H]6[C@@H]5C[C@@H](O)[C@]5(C)[C@@H](C7=CC(=O)OC7)CC[C@]65O)C4)O[C@@H]3C)O[C@@H]2C)C[C@H](O)[C@@H]1O", "note": "[Digoxin]", "light-induced TopBP1 condensate (z-score)": "-2.42 (active)"},
      {"compound": "Nc1ccc2cc3ccc(N)cc3nc2c1", "note": "[Proflavine hemisulfate]", "light-induced TopBP1 condensate (z-score)": "-6.85 (active)"},
      {"compound": "CN(C)[C@@H]1C(O)=C(C(=O)NCNCCCC[C@H](N)C(=O)O)C(=O)[C@@]2(O)C(O)=C3C(=O)c4c(O)cccc4[C@@](C)(O)[C@H]3C[C@@H]12", "note": "[Lymecycline]", "light-induced TopBP1 condensate (z-score)": 0.0668},
      {"compound": "CC(=O)CC(c1ccccc1)c1c(O)c2ccccc2oc1=O", "note": "(stereo not given) [Warfarin]", "light-induced TopBP1 condensate (z-score)": 0.476},
      {"compound": "C#Cc1cccc(Nc2ncnc3cc(OCCOC)c(OCCOC)cc23)c1", "note": "[Erlotinib]", "light-induced TopBP1 condensate (z-score)": 1.27},
      {"compound": "CC(C)(S)C(N)C(=O)O", "note": "(racemic) [D,L-Penicillamine]", "light-induced TopBP1 condensate (z-score)": 1.98},
      {"compound": "Cc1ccc(C(=O)c2cc(O)c(O)c([N+](=O)[O-])c2)cc1", "note": "[Tolcapone]", "light-induced TopBP1 condensate (z-score)": -0.692},
      {"compound": "CCC(C)n1ncn(-c2ccc(N3CCN(c4ccc(OCC5COC(Cn6cncn6)(c6ccc(Cl)cc6Cl)O5)cc4)CC3)cc2)c1=O", "note": "(stereo not given) [Itraconazole]", "light-induced TopBP1 condensate (z-score)": -0.757},
      {"compound": "Clc1ccc(C(Cn2ccnc2)OCc2c(Cl)cccc2Cl)c(Cl)c1", "note": "(stereo not given) [Isoconazole]", "light-induced TopBP1 condensate (z-score)": 0.803},
      {"compound": "Cn1cc([S+](C)[O-])c(=O)c2ccc(F)cc21", "note": "(stereo not given) [Flosequinan]", "light-induced TopBP1 condensate (z-score)": 0.501},
      {"compound": "CC(=O)OCC(=O)[C@@]1(O)CC[C@H]2[C@@H]3CCC4=CC(=O)C=C[C@]4(C)[C@@]3(F)[C@@H](O)C[C@@]21C", "note": "[Isoflupredone acetate]", "light-induced TopBP1 condensate (z-score)": 0.491},
      {"compound": "C[C@H]1[C@@H](O)O[C@@H]2O[C@@]3(C)CC[C@H]4[C@H](C)CC[C@@H]1[C@@]24OO3", "note": "[Artenimol]", "light-induced TopBP1 condensate (z-score)": 0.222},
      {"compound": "CC(COc1ccccc1)NN", "note": "(stereo not given) [Phenoxypropazine dihydrochloride]", "light-induced TopBP1 condensate (z-score)": 0.724},
      {"compound": "CC(N)C12CC3CC(CC(C3)C1)C2", "note": "(stereo not given) [Rimantadine Hydrochloride]", "light-induced TopBP1 condensate (z-score)": -0.685},
      {"compound": "CC(C)(C)NC[C@H](O)COc1ccccc1C1CCCC1", "note": "[Penbutolol sulfate]", "light-induced TopBP1 condensate (z-score)": -0.793}
    ]}
  ]
}
